This is an account of results in PubChem BioAssay (NCI).

Common to all, as to test: NCI-60 one-dose screen, 48 h (100 = growth as untreated, 0 = no growth, -100 = all killed)
Holding throughout (details): 10 µM unless noted

The subject of assay [1] is NCI-H23 lung.
For assay [2], the system named is NCI-H226 lung.
Assay [3] relates to NCI-H322M lung.
Assay [4] has as its system HOP-62 NSCLC.
Assay [5] deals with NCI-H460 lung.
Assay [6] has as its system HOP-92 NSCLC.
Assay [7] has as its system NCI-H522 lung.
Assay [8] concerns A549/ATCC NSCLC.
For assay [9], the system named is 786-0 renal.
In assay [10] the test system is COLO 205 colon.
The test system of assay [11] is DU-145 prostate.
Assay [12] concerns K-562 leukemia.
Assay [13] deals with MALME-3M melanoma.
Assay [14] has as its system MDA-MB-231 breast.
The test system of assay [15] is RXF 393 renal.
The test system of assay [16] is SF-268 CNS.
The test system of assay [17] is SF-295 CNS.
Assay [18] deals with SF-539 CNS.
Assay [19] has as its system UACC-257 melanoma.
Assay [20] deals with M14 melanoma.

The panel holds about 83,000 compounds, 20% with a hit somewhere; the sample as a whole holds those more often.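 For each line, cells grew in 96-well plates with the test compound present at a single concentration for 48 hours.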 Unmarked numbers belong to inactive results. Active and inactive are the calls of the source. The calls were made as follows: active = growth percent below 10; inactive = the rest.

For `COc1ccc(CNc2ccc3nc(NC(=O)CN4CCCCCC4)sc3c2)cc1`, the growth in [1] is 71.1%; in assay [2], 80%; in assay [3] it was 106%; in assay [4], 113%; in assay [5], 94.9%; in [6] it was 77.6%. Further, the growth in [7] was 70.3%; in assay [8], 80.5%; in [9] it was 104%; in assay [10], 82.4%; in [11], 99.2%; in assay [12] it was 44.6%. The growth in assay [13] was 96.3%; in [14] it was 77.7%; in [15] it was 97%; in assay [16], 108%; in assay [17], 83.8%; in assay [18], 102%. For the same compound, the values for the growth in assay [19] and in [20] were 86% and 85.9%, respectively.
In the case of `C#Cc1cccc(NC(=O)C2CCCCN2C(=O)CCl)c1` (stereo not given), the growth is -76.1% [8.25 µM] (active) in assay [1]; -53.4% [8.25 µM] (active) in [2]; 65.1% [8.25 µM] in [3]; 26.6% [8.25 µM] in assay [4]; 10.9% [8.25 µM] in assay [5]; -54.2% [8.25 µM] (active) in assay [6]. The growth in assay [7] is -57% [8.25 µM] (active); in assay [8] it was 36.5% [8.25 µM]; in assay [9] it was -72.9% [8.25 µM] (active); in assay [10] it was -52.5% [8.25 µM] (active); in assay [11], -33.8% [8.25 µM] (active); in assay [12], 2.41% [8.25 µM] (active). Besides, the growth in assay [13] is -86.7% [8.25 µM] (active); in [14], -62% [8.25 µM] (active); in assay [15], -87.8% [8.25 µM] (active); in [16] it was -53.2% [8.25 µM] (active); in [17], 52.4% [8.25 µM]; in assay [18], -91.1% [8.25 µM] (active). Further, the growth in assay [19] is -0.384% [8.25 µM] (active); in assay [20] it was -41.9% [8.25 µM] (active).
Turning to `Cc1nc2sc(C(=O)Nc3cccc4ccccc34)c(N)c2cc1C(=O)c1ccccc1`, the growth is 40.2% in assay [1]; 68.3% in assay [2]; 62.4% in [3]; 42.5% in [4]; 7.31% (active) in assay [5]; 77.6% in assay [6]. Moreover, the growth in [7] was 15.5%; in assay [8], 23.5%; in assay [9], 42.5%; in assay [10], -2.82% (active); in assay [11], 18.3%; in assay [12], 9.45% (active). The growth in assay [13] is 58.5%; in assay [14], 15.2%; in assay [15], 22.6%; in [16], 53.4%; in assay [17], 10.4%; in assay [18], -12.1% (active). For the same compound, the growth is 72.7% in [19] and 12.4% in assay [20].
For the compound `Nc1ccc(Br)cc1C(F)(F)F`, the growth was 95.3% in assay [1]; 105% in assay [2]; 119% in assay [3]; 102% in [4]; 111% in assay [5]; 104% in [6]. Further, the growth in [7] was 103%; in assay [8] it was 102%; in assay [9] it was 105%; in assay [10], 102%; in [11], 116%; in [12], 97.1%. Moreover, the growth was 114% in assay [13]; 103% in [14]; 116% in [15]; 108% in [16]; 119% in assay [17]; 97% in assay [18]. The growth in assay [19] was 104%; in [20] it was 106%.
As to `O=S(=O)(Nc1ccc2ccccc2c1)c1ccc(-c2cnc(C3CC3)o2)cc1`, the growth in [1] is 41.1%; in assay [2], 62.1%; in assay [3] it was 48.7%; in assay [4] it was 31.6%; in [5], 15.2%; in [6], 54.2%. The growth in [7] was -0.255% (active); in assay [8] it was 37.6%; in [9] it was 42.7%; in assay [10], 1.46% (active); in assay [11], 18%; in [12] it was 10.4%. The growth in assay [13] is 50.3%; in assay [14], 52.4%; in assay [15], 2.78% (active); in assay [16] it was 53.5%; in [17], 34.2%; in assay [18], 6.39% (active). For the same compound, the growth was 44.5% in assay [19] and 19.4% in [20].
As for `O=C(O)c1cn(C2CC2)c2cc(N3CCN(C(=O)N4CCOCC4)CC3)c(F)cc2c1=O`, the growth in assay [1] is 99.5%; in [2], 99.3%; in [3] it was 104%; in assay [4] it was 106%; in assay [5] it was 115%; in [6], 95.5%. Also, the growth in [7] is 89.9%; in [8] it was 108%; in assay [9], 99.8%; in [10], 110%; in assay [11] it was 115%; in [12], 114%. Also, the growth in assay [13] is 88.6%; in [14], 104%; in assay [15] it was 94.6%; in [16], 97.9%; in [17] it was 106%; in assay [18], 102%. Besides, the growth in assay [19] was 98%; in assay [20] it was 102%.
For `CC(C)NS(=O)(=O)/N=C1\NC(=O)NC1=C(Cl)Cl`, the growth in [1] was 101%; in assay [2], 95.3%; in assay [3], 103%; in assay [4], 101%; in [5], 99.2%; in [6], 122%. Moreover, the growth in [7] was 54.2%; in [8] it was 94%; in assay [9], 110%; in [10] it was 113%; in assay [11], 104%; in assay [12] it was 91.3%. For the same compound, the growth in [13] is 99.9%; in assay [14], 116%; in [15], 112%; in assay [16], 91.3%; in [17], 103%; in assay [18] it was 96%. In addition, the growth in [19] is 76.8%; in assay [20], 97.2%.
As to `COc1ccc(/C=C2\CN(C(=O)C(Cl)Cl)C/C(=C\c3ccc(OC)c(OC)c3)C2=O)cc1OC`, the growth in [1] is -51.8% (active); in [2], 42.8%; in assay [3] it was 30%; in [4], 34.3%; in assay [5], -51.9% (active); in [6] it was -7.03% (active). Further, the growth was -14.1% (active) in [7]; 4.8% (active) in [8]; -94.9% (active) in [9]; -2.98% (active) in [10]; -16% (active) in assay [11]; 4.57% (active) in assay [12]. The growth is -70.9% (active) in assay [13]; 7.12% (active) in [14]; -67.1% (active) in assay [15]; 17.8% in assay [16]; -39.6% (active) in assay [17]; -23.8% (active) in assay [18]. Also, the growth in [19] was 18.4%; in [20], -72.6% (active).
`O=C(/C=C/c1cccc(Oc2ccccc2)c1)c1ccc(Nc2nc(Nc3ccc(F)cc3)nc(Nc3ccc(Cl)cc3)n2)cc1`: the growth in assay [1] is 77.1%; in [2], 113%; in assay [3], 93.8%; in [4] it was 104%; in assay [5] it was 108%; in assay [6] it was -6.77% (active). Besides, the growth was 109% in assay [7]; 90.2% in assay [8]; 96.1% in [9]; 103% in [10]; 117% in assay [11]; 11.5% in assay [12]. The growth in assay [13] is 90.4%; in assay [14], 108%; in assay [15], 96.6%; in assay [16], 99.9%; in [17], 104%; in [18], 116%. Besides, the values for the growth in [19] and in assay [20] were 109% and 106%, respectively.
As to `CS(=O)(=O)Nc1cc(-c2ccc3ncnc(Nc4ccc5c(cnn5Cc5ccncc5)c4)c3c2)cnc1Cl`, the growth is 62.2% in [1]; 92% in assay [2]; 76% in assay [3]; 43.9% in assay [4]; 97.2% in assay [5]; -7.79% (active) in [6]. The growth was 46.4% in [7]; 86% in [8]; 66.3% in assay [9]; 89.2% in assay [10]; 78.9% in [11]; 53.5% in assay [12]. Further, the growth in assay [13] is 20.8%; in assay [14] it was 43.4%; in assay [15], 21.1%; in assay [16] it was 45%; in [17], 84.5%; in assay [18], 50.3%. In addition, the growth is 59.4% in [19] and 56.2% in [20].
On to `COc1cc(OC)c2c(=O)c3c(CC=C(C)C)cc(OC)c(O)c3oc2c1`, for which the growth was 93.7% in assay [1]; 99.3% in assay [2]; 83.7% in assay [3]; 89.1% in assay [4]; 99.2% in [5]; 77% in assay [6]. In addition, the growth in assay [7] was 53%; in [8], 90.8%; in [9], 90.1%; in [10], 111%; in assay [11], 85%; in assay [12], 61.4%. For the same compound, the growth in assay [13] is 114%; in [14] it was 91.1%; in assay [15], 100%; in assay [16], 93.6%; in assay [17], 89.7%; in assay [18], 91.4%. Further, the growth in assay [19] is 107%; in assay [20], 91%.
For the compound `CC[C@@H](C(=O)[C@@H](C)[C@@H](O)[C@H](C)[C@@H]1O[C@@H]([C@@H](CC)C(=O)ONC(=O)c2ccccc2O)CC[C@@H]1C)C1O[C@]2(C=CC(=O)[C@]3(CC[C@@](C)([C@H]4CC[C@](O)(CC)[C@H](C)O4)O3)O2)[C@H](C)C[C@@H]1C` (stereo not given in full), the growth is 23.1% in assay [1]; 52.7% in assay [2]; 70% in assay [3]; 58.3% in assay [4]; 33.5% in [5]; 37.3% in assay [6]. For the same compound, the growth in assay [7] was 23.9%; in [8] it was 23.8%; in assay [9], 61.7%; in assay [10], 11.6%; in assay [11], 40.3%; in assay [12], 28.6%. Further, the growth in [13] was 4.34% (active); in assay [14] it was 50.9%; in [15] it was 35.2%; in [16], 54.2%; in assay [17], 44.7%; in assay [18] it was 27.5%. Besides, the growth in [19] was 38.3%; in [20], 63.6%.
As to `CNC(=O)c1cc(Oc2ccc3c(c2)sc2nc(-c4ccc(Cl)c(C(F)(F)F)c4)cn23)ccn1`, the growth in [1] is 53%; in assay [2] it was 52.6%; in assay [3] it was 88.5%; in assay [4] it was 75.9%; in [5], 51.3%; in assay [6], 73.1%. The growth is 42.6% in assay [7]; 61% in [8]; 68.6% in assay [9]; 58.4% in [10]; 74% in [11]; 30% in assay [12]. For the same compound, the growth in assay [13] was 47.4%; in assay [14], 77.1%; in [15] it was 87.1%; in [16] it was 73.7%; in [17] it was 48.5%; in assay [18] it was 64.4%. The growth is 35.9% in [19] and 69.5% in assay [20].
In the case of `CN(C)CCC(CCN(C)C)(C(=O)O)c1ccccc1`, the growth in [1] is 107%; in [2], 106%; in [3] it was 103%; in assay [4], 94%; in assay [5], 104%; in assay [6], 84.9%. Besides, the growth in [7] is 88.2%; in [8], 99%; in assay [9], 105%; in assay [10], 108%; in assay [11], 115%; in [12], 98.1%. The growth in [13] is 97.5%; in assay [14] it was 97.2%; in assay [15], 112%; in assay [16], 107%; in assay [17] it was 103%; in [18] it was 95.3%. Besides, the values for the growth in [19] and in [20] were 99.7% and 99.2%, respectively.
